# The entries come from a sample that favours the strongest signals as a whole.
# B1: FimD (Bordetella pertussis) (protein)
# chain: MPARVISFCGAALAVWAGLAVQPAMAVDPPVDCGRALGLHFWSSASLISDQTPDGTLIGKPVVGRSLLSKSCKVPDDIKEDLSDNHDGEPVDIVLELGSNYKIRPQSYGHPGIVVDLPFGSTEETGIAIYIDFGSSPMQKVGERQWLYPQKGEVLFDVLTINGDNAEVRYQAIKVGPLKRPRKLVLSQFPNLFTYKWVFMRGTSQERVLAQGTIDTDVATSTIDLKTCRYTSQTVSLPIIQRSALTGVGTTLGMTDFQMPFWCYGWPKVSVYMSATKTQTGVDGVALPATGQAAGMASGVGVQLINGKTQQPVKLGLQGKIALPEAQQTESATFSLPMKAQYYQTSTSTSAGKLSVTYAVTLNYD
# Experiments:
# Experiment in all cases: glycan array binding signal (z-score within array); higher = stronger binding
# Details in all cases: glycan notation: IUPAC condensed, linker removed
# [1] = biological target: Fuc(a1-2)Gal(b1-3)GlcNAc(b1-3)GalNAc
# Outline: (§1)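 Glycan array binding is given as a within-array Z-score, which can be read as non-binding when negative. The arrays, 3228 of them, came from the Consortium for Functional Glycomics database and were retained only where the protein sequence was available. Z-scores were averaged across arrays of the same protein sequence at different concentrations or buffers and across linkers.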
# [2] = biological target: Fuc(a1-2)Gal(b1-4)GlcNAc6S
# Outline: as §1
# [3] = biological target: Fuc(a1-2)Gal(b1-4)[Fuc(a1-3)]GlcNAc(b1-2)[Fuc(a1-2)Gal(b1-4)[Fuc(a1-3)]GlcNAc(b1-4)]Man(a1-3)[Fuc(a1-2)Gal(b1-4)[Fuc(a1-3)]GlcNAc(b1-2)Man(a1-6)]Man(b1-4)GlcNAc(b1-4)GlcNAc
# Outline: as §1
# [4] = biological target: Fuc(a1-2)Gal(b1-4)[Fuc(a1-3)]GlcNAc(b1-3)[Neu5Ac(a2-6)Gal(b1-4)GlcNAc(b1-6)]Gal(b1-4)Glc
# Outline: as §1
# Fuc(a1-2)Gal6S(b1-4)Glc = biological target: Fuc(a1-2)Gal6S(b1-4)Glc
# Outline: as §1
# [5] = biological target: Fuc(a1-2)[Gal(a1-3)]Gal(b1-3)GlcNAc
# Outline: as §1
# [6] = biological target: Fuc(a1-2)[GalNAc(a1-3)]Gal(b1-3)GalNAc(b1-3)Gal(a1-4)Gal(b1-4)Glc
# Outline: as §1
# [7] = biological target: Fuc(a1-2)[GalNAc(a1-3)]Gal(b1-4)GlcNAc(b1-2)Man(a1-3)[Fuc(a1-2)[GalNAc(a1-3)]Gal(b1-4)GlcNAc(b1-2)Man(a1-6)]Man(b1-4)GlcNAc(b1-4)[Fuc(a1-6)]GlcNAc
# Outline: as §1
# [8] = biological target: Fuc(a1-2)[GalNAc(a1-3)]Gal(b1-4)GlcNAc(b1-3)Gal(b1-4)GlcNAc(b1-3)Gal(b1-4)GlcNAc
# Outline: as §1
# [9] = biological target: Fuc(a1-2)[GalNAc(a1-3)]Gal(b1-4)[Fuc(a1-3)]GlcNAc(b1-3)GalNAc
# Outline: as §1
# Fuc(a1-4)GlcNAc = biological target: Fuc(a1-4)GlcNAc
# Outline: as §1
# [10] = biological target: Gal(a1-3)Gal(b1-4)GlcNAc(b1-2)Man(a1-3)[Gal(a1-3)Gal(b1-4)GlcNAc(b1-2)Man(a1-6)]Man(b1-4)GlcNAc(b1-4)GlcNAc
# Outline: as §1
# Gal(b1-3)GalNAc(b1-3)Gal = biological target: Gal(b1-3)GalNAc(b1-3)Gal
# Outline: as §1
# [11] = biological target: Gal(b1-3)GlcNAc(a1-6)Gal(b1-4)GlcNAc
# Outline: as §1
# [12] = biological target: Gal(b1-3)GlcNAc(b1-2)Man(a1-3)[Gal(b1-3)GlcNAc(b1-2)Man(a1-6)]Man(b1-4)GlcNAc(b1-4)[Fuc(a1-6)]GlcNAc
# Outline: as §1
# [13] = biological target: Gal(b1-3)GlcNAc(b1-2)[Gal(b1-3)GlcNAc(b1-6)]Man(a1-6)[Gal(b1-3)GlcNAc(b1-2)Man(a1-3)]Man(b1-4)GlcNAc(b1-4)GlcNAc
# Outline: as §1
# [14] = biological target: Gal(b1-3)GlcNAc(b1-3)Gal(b1-4)Glc
# Outline: as §1
# [15] = biological target: Gal(b1-3)GlcNAc(b1-3)Gal(b1-4)GlcNAc(b1-2)[Gal(b1-3)GlcNAc(b1-3)Gal(b1-4)GlcNAc(b1-6)]Man(a1-6)[Gal(b1-3)GlcNAc(b1-3)Gal(b1-4)GlcNAc(b1-2)Man(a1-3)]Man(b1-4)GlcNAc(b1-4)[Fuc(a1-6)]GlcNAc
# Outline: as §1
# [16] = biological target: Gal(b1-3)GlcNAc(b1-3)Gal(b1-4)GlcNAc(b1-3)Gal(b1-4)GlcNAc(b1-2)[Gal(b1-3)GlcNAc(b1-3)Gal(b1-4)GlcNAc(b1-3)Gal(b1-4)GlcNAc(b1-6)]Man(a1-6)[Gal(b1-3)GlcNAc(b1-3)Gal(b1-4)GlcNAc(b1-3)Gal(b1-4)GlcNAc(b1-2)Man(a1-3)]Man(b1-4)GlcNAc(b1-4)[Fuc(a1-6)]GlcNAc
# Outline: as §1
# [17] = biological target: Gal(b1-3)[Fuc(a1-4)]GlcNAc(b1-6)GalNAc
# Outline: as §1
# [18] = biological target: Gal(b1-4)GalNAc(a1-3)[Fuc(a1-2)]Gal(b1-4)GlcNAc
# Outline: as §1
# Gal(b1-4)Glc = biological target: Gal(b1-4)Glc
# Outline: as §1
# [19] = biological target: Gal(b1-4)GlcNAc(b1-3)Gal(b1-3)GalNAc
# Outline: as §1
# [20] = biological target: Gal(b1-4)GlcNAc(b1-3)Gal(b1-4)GlcNAc(b1-3)Gal(b1-4)GlcNAc(b1-3)Gal(b1-4)GlcNAc(b1-3)Gal(b1-4)GlcNAc(b1-2)Man(a1-3)[Gal(b1-4)GlcNAc(b1-3)Gal(b1-4)GlcNAc(b1-3)Gal(b1-4)GlcNAc(b1-3)Gal(b1-4)GlcNAc(b1-3)Gal(b1-4)GlcNAc(b1-2)Man(a1-6)]Man(b1-4)GlcNAc(b1-4)GlcNAc
# Outline: as §1
# [21] = biological target: Gal(b1-4)GlcNAc(b1-3)Gal(b1-4)GlcNAc(b1-3)Gal(b1-4)GlcNAc(b1-3)Gal(b1-4)GlcNAc(b1-3)Gal(b1-4)GlcNAc(b1-2)[Gal(b1-4)GlcNAc(b1-3)Gal(b1-4)GlcNAc(b1-3)Gal(b1-4)GlcNAc(b1-3)Gal(b1-4)GlcNAc(b1-3)Gal(b1-4)GlcNAc(b1-6)]Man(a1-6)[Gal(b1-4)GlcNAc(b1-3)Gal(b1-4)GlcNAc(b1-3)Gal(b1-4)GlcNAc(b1-3)Gal(b1-4)GlcNAc(b1-3)Gal(b1-4)GlcNAc(b1-2)Man(a1-3)]Man(b1-4)GlcNAc(b1-4)[Fuc(a1-6)]GlcNAc
# Outline: as §1
# Gal3S(b1-4)Glc = biological target: Gal3S(b1-4)Glc
# Outline: as §1
# Gal6S(b1-3)GlcNAc = biological target: Gal6S(b1-3)GlcNAc
# Outline: as §1
# [22] = biological target: GalNAc(a1-3)GalNAc(b1-3)Gal(a1-4)Gal(b1-4)Glc
# Outline: as §1
# GalNAc(b1-3)Gal = biological target: GalNAc(b1-3)Gal
# Outline: as §1
# GalNAc(b1-3)GalNAc = biological target: GalNAc(b1-3)GalNAc
# Outline: as §1
binder,measurement,setting,value
B1,glycan array binding signal (z-score),[1],-0.342
same,glycan array binding signal (z-score),[2],-0.052
same,glycan array binding signal (z-score),[3],0.133
same,glycan array binding signal (z-score),[4],-0.355
same,glycan array binding signal (z-score),Fuc(a1-2)Gal6S(b1-4)Glc,-0.056
same,glycan array binding signal (z-score),[5],-0.256
same,glycan array binding signal (z-score),[6],-0.248
same,glycan array binding signal (z-score),[7],-0.394
same,glycan array binding signal (z-score),[8],0.141
same,glycan array binding signal (z-score),[9],19.2
same,glycan array binding signal (z-score),Fuc(a1-4)GlcNAc,1.73
same,glycan array binding signal (z-score),[10],1.67
same,glycan array binding signal (z-score),Gal(b1-3)GalNAc(b1-3)Gal,-0.089
same,glycan array binding signal (z-score),[11],-0.163
same,glycan array binding signal (z-score),[12],0.621
same,glycan array binding signal (z-score),[13],0.171
same,glycan array binding signal (z-score),[14],-0.264
same,glycan array binding signal (z-score),[15],1.82
same,glycan array binding signal (z-score),[16],0.259
same,glycan array binding signal (z-score),[17],2.73
same,glycan array binding signal (z-score),[18],-0.051
same,glycan array binding signal (z-score),Gal(b1-4)Glc,-0.288
same,glycan array binding signal (z-score),[19],-0.264
same,glycan array binding signal (z-score),[20],0.072
same,glycan array binding signal (z-score),[21],0.919
same,glycan array binding signal (z-score),Gal3S(b1-4)Glc,-0.263
same,glycan array binding signal (z-score),Gal6S(b1-3)GlcNAc,0.772
same,glycan array binding signal (z-score),[22],-0.169
same,glycan array binding signal (z-score),GalNAc(b1-3)Gal,0.008
same,glycan array binding signal (z-score),GalNAc(b1-3)GalNAc,-0.207
